For 32 molecules, growth inhibition call results are on record in the antibiotic and cytotoxicity screens of Wong et al. (2023).

The structures appear in SMILES notation. In all, about 39,000 compounds went through this assay and about 500 (1.3%) were called active. This is one part of a sample in which actives are shown more often than they occur.

This test concerns S. aureus RN4220. In words: growth inhibition call (relative growth <= 0.2). Particulars: 50 µM.
`Cc1ccc(S(=O)(=O)Nc2ccc3c(c2)C(=O)N([C@H](C)CO)C[C@H](C)[C@H](CN(C)S(=O)(=O)c2ccc(F)cc2)OCCCC[C@@H](C)O3)cc1`: the growth inhibition call was “inactive”. In the case of `C[C@H]1CCCCO[C@H](CN(C)C)[C@@H](C)CN([C@@H](C)CO)C(=O)c2cc(NC(=O)CCCN(C)C)ccc2O1` it was “inactive”; in that of `O=C(C[C@@H]1CC[C@H]2[C@@H](COC[C@H](O)CN2C(=O)Nc2ccc(Cl)c(Cl)c2)O1)NCc1ccncc1`, “active”.

As to `Cc1noc(C)c1NC(=O)Nc1ccc2c(c1)C(=O)N([C@@H](C)CO)C[C@H](C)[C@H](CN(C)S(=O)(=O)c1ccccc1)O2`, the growth inhibition call was “inactive”. To `O=C1O[C@H](c2ccccc2)[C@H](c2ccccc2)N2[C@H]1[C@@H](C(=O)O)[C@]1(C(=O)Nc3ccc(C#CC4=CCCCC4)cc31)[C@H]2c1ccc(O)cc1` belongs “active”; to `Cc1ccc(S(=O)(=O)N2C[C@@H](O)COC[C@H]3O[C@@H](CC(=O)NCCN4CCCCC4)CC[C@@H]32)cc1`, “inactive”; to `O=c1oc2ccccc2c(O)c1Cc1c(O)c2ccccc2oc1=O`, “active”. To `CC(=O)N[C@@H](CCCNC(=N)N)C(=O)N[C@H]1CSSC[C@@H](C(N)=O)NC(=O)[C@H](Cc2c[nH]c3ccccc23)NC(=O)[C@H](CCCNC(=N)N)NC(=O)[C@@H](Cc2ccccc2)NC(=O)[C@H](Cc2cnc[nH]2)NC(=O)[C@@H](C)NC1=O` belongs “inactive”. `COc1cccc(NC(=O)N2C[C@H](O)COC[C@H]3O[C@@H](CC(=O)NCc4ccccc4F)CC[C@@H]32)c1`: the growth inhibition call was “inactive”. To `Cc1noc(C)c1NC(=O)Nc1ccc2c(c1)C(=O)N([C@H](C)CO)C[C@@H](C)[C@H](CN(C)C(=O)Nc1ccc(C(F)(F)F)cc1)O2` belongs “inactive”.

`C[C@H]1CN([C@@H](C)CO)C(=O)c2cccc(NC(=O)Nc3ccc(C(F)(F)F)cc3)c2O[C@@H]1CN(C)C(=O)NC1CCCCC1`: the growth inhibition call was “inactive”. Regarding `C[C@H](CO)N1C[C@H](C)[C@@H](CN(C)C(=O)Nc2cccc3ccccc23)Oc2c(NC(=O)Nc3ccc(C(F)(F)F)cc3)cccc2C1=O`, the growth inhibition call was “active”. Take `O=c1cc(CN2CC[C@H](N3CCOCC3)[C@H](CCCO)C2)nc2c(O)cccn12`: the growth inhibition call was “inactive”.

As to `C[C@H](CO)N1C[C@H](C)[C@@H](CN(C)C(=O)Cc2ccncc2)Oc2ncc(C#Cc3ccccc3F)cc2C1=O`, the growth inhibition call was “inactive”. On to `C1CCC(C(C[C@H]2CCCCN2)C2CCCCC2)CC1`, for which the growth inhibition call was “active”. In the case of `CCCNC(=O)N1C[C@@H](O)COC[C@H]2O[C@H](CC(=O)NCCCN3CCOCC3)CC[C@@H]21` it was “inactive”. In the case of `COc1ccc2c3c(n(c2c1)C)[C@@H](CO)N(C[C@]13CCN(CC1)C(=O)c1ccccc1F)C(=O)Nc1ccccc1F` it was “inactive”. To `CN(C)[C@@H]1C(=O)[C@@H](C(N)=O)C(=O)[C@@]2(O)C(=O)[C@H]3C(=O)c4c(O)cccc4C[C@H]3C[C@@H]12` belongs “inactive”.

Turning to `COc1ccc(S(=O)(=O)N(C)C[C@@H]2Oc3c(NC(=O)Nc4c(C)noc4C)cccc3C(=O)N([C@@H](C)CO)C[C@H]2C)cc1`, the growth inhibition call is “inactive”. As to `CO[C@H]1C[C@H](O[C@H]2[C@H](C)[C@@H](O[C@H]3O[C@H](C)C[C@H](N(C)C)[C@H]3O)[C@@H](C)C[C@]3(CO3)C(=O)[C@H](C)[C@@H](O)[C@@H](C)[C@@H](C)OC(=O)[C@@H]2C)O[C@@H](C)[C@@H]1O`, the growth inhibition call was “active”. To `C[C@H](CO)N1C[C@H](C)[C@@H](CN(C)Cc2ccc(C(F)(F)F)cc2)OCCCC[C@H](C)Oc2ccc(NS(=O)(=O)c3cn(C)cn3)cc2C1=O` belongs “inactive”; to `Cc1noc(C)c1NC(=O)N(C)C[C@@H]1OCCCC[C@@H](C)Oc2ccc(NC(=O)c3ccccc3)cc2C(=O)N([C@H](C)CO)C[C@@H]1C`, “inactive”. In the case of `C[C@H](CO)N1C[C@H](C)[C@@H](CN(C)S(=O)(=O)c2cn(C)cn2)Oc2ccc(NC(=O)C3CC3)cc2C1=O` it was “inactive”; in that of `C[C@H]1CCCCO[C@H](CN(C)C(=O)CCC(F)(F)F)[C@@H](C)CN([C@@H](C)CO)C(=O)c2cc(NC(=O)Cc3ccccc3)ccc2O1`, “inactive”; in that of `CO[C@@H](CN(C)C(=O)C1CCOCC1)[C@@H](C)CN(C(=O)Nc1ccc(C(F)(F)F)cc1)[C@@H](C)CO`, “inactive”. As to `COc1ccc(CNC(=O)C[C@@H]2CC[C@@H]3[C@H](COc4ccc(NC(=O)C5CC5)cc4C(=O)N3C)O2)cc1`, the growth inhibition call was “inactive”.

Regarding `CCCCCCCCCCCCCCCC(=O)OC[C@H](NC(=O)C(Cl)Cl)[C@H](O)c1ccc([N+](=O)[O-])cc1`, the growth inhibition call is “inactive”. As to `Cn1c(=O)c(F)c(Nc2ccc(I)cc2F)c2c(=O)n(C[C@@H](O)CO)cnc21`, the growth inhibition call is “inactive”. For the molecule `O=C(C[C@@H]1CC[C@H]2[C@@H](COC[C@H](O)CN2Cc2cc(F)ccc2F)O1)N[C@@H]1CCN(Cc2ccccc2)C1`, the growth inhibition call is “inactive”. To `O=C(NCC(=O)N1CC[C@H](N[C@H]2CC[C@@](O)(c3ccc(-c4ncccn4)cn3)CC2)C1)c1cccc(C(F)(F)F)c1` belongs “inactive”. In the case of `O=C(Cn1cnnn1)NC1C(=O)N2C(C(=O)O)=C(CSc3nncs3)CSC12` (stereo unspecified) it was “active”; in that of `O=C(O)c1ccccc1-c1c2cc(I)c(=O)c(I)c-2oc2c(I)c(O)c(I)cc12`, “active”.
